HPGD block: qHTS Assay for Inhibitors of HPGD (15-Hydroxyprostaglandin Dehydrogenase); 15-hydroxyprostaglandin dehydrogenase [NAD(+)] (Homo sapiens), P15428; purified HPGD, NADH fluorescence kinetic, PGE2 substrate; Potency, µM, for inactives: at the top dose activity change, negative = inhibition, hits mostly inhibitors; 150,000 tested, 4.3% active; AID 894, 2007; also: potency is read from the fitted curve at half-maximal effect
Target sequence (P15428 whole entry, looked up): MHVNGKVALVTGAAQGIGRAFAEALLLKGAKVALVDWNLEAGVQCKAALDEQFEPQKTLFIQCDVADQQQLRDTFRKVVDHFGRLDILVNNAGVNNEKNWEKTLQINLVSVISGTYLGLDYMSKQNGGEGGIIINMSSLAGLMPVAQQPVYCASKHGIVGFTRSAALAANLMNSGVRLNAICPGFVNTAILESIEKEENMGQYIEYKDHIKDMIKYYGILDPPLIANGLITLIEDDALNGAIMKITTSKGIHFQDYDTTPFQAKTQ
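NADH formation kinetics: reaction with 30 uM PGE2 and 1 mM NAD+ (final), 20 nM enzyme, Tris-HCl pH 8 with Tween 20, after 15 min compound preincubation at room temperature. Fluorescence change, last versus first of five reads.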
KinaseGlo FLuc: Counterscreen for Luciferase (Kinase-Glo TM) Inhibition | Luciferin 4-monooxygenase (Photuris pensylvanica), Q27757 | Kinase-Glo luciferase, ATP luminescence, 8 min | Potency, µM (top dose mostly 38.3 µM), inactives show at the highest dose activity change, negative = inhibition, most hits filed as inhibitors | 200,000 tested, 0.28% active | AID 1379, 2008; active = well fitted inhibition curve with a large enough effect; inconclusive = small, poorly fitted or top-dose-only effect; also: potency is read from the fitted curve at half-maximal effect; nearly all actives have a fitted effect of over 60% in size
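Compound is pinned into ATP-containing buffer (10 uM ATP, imidazole pH 7.2, 7 mM MgCl2). Kinase-Glo luciferase reagent is then added. Light output is recorded following an 8-min room-temperature incubation.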
ALDH1A1 inh: qHTS Assay for Inhibitors of Aldehyde Dehydrogenase 1 (ALDH1A1); Aldehyde dehydrogenase 1A1 (Homo sapiens), P00352; Purified ALDH1A1, NADH fluorescence, propionaldehyde substrate; Potency, µM (doses to about 75.3 µM), inactives show top-dose activity, negative = inhibition, most hits filed as inhibitors; 220,000 tested, 7.3% active;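 also: potency is read from the fitted curve at half-maximal effect; plate controls were no enzyme wells and a reference inhibitor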
Target sequence (P00352 whole entry, looked up): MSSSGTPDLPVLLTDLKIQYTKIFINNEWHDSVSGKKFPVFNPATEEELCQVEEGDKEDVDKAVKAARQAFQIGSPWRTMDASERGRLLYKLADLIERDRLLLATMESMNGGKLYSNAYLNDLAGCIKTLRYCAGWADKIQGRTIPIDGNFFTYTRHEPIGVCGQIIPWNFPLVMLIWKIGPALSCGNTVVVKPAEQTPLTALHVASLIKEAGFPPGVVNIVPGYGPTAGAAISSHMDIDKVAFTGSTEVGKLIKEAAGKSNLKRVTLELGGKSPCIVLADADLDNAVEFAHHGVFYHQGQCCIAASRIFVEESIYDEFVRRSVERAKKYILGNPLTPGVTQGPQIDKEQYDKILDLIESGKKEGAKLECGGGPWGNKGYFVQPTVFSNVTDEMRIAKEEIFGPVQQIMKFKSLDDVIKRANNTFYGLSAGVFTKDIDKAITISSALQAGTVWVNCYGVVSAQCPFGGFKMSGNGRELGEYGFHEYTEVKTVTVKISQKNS
PNC inhibitor: High Content Assay for Compounds that inhibit the Assembly of the Perinucleolar Compartment; 140,000 tested, 3.1% active; PC3M PTB-GFP, PNC prevalence imaging, 16 h; stronger effect = lower value; activity change (PNC), negative = inhibition, % at 10 µM;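 active = readout at or below -70, meaning at least 70% loss of cells showing the perinucleolar compartment, a nuclear body marking cancer cells; inconclusive = readout between -30 and a set limit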;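 also: plate controls were DMSO wells for no effect and camptothecin positive control wells for full effect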
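Compounds are pinned in duplicate onto adhered PC3M cells stably expressing GFP-tagged PTB and incubated 16 h at 37 C. Cells are then fixed, nuclei stained with Hoechst, and PNC-positive cells counted.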
IMPase cell inh: qHTS Assay for Identifying the Cell-Membrane Permeable IMPase Inhibitors; Inositol monophosphatase 1 (Rattus norvegicus), P97697; CHO-M1 cells, IP1 accumulation, HTRF TR-FRET ratio; inhibition (IP1 accumulation), % at 46.1 µM; 120,000 tested, under 10 active; AID 901, 2007; active = well fitted curve in the direction sought with a large enough effect in the signal ratio, not every such curve was filed as active; inconclusive = small, poorly fitted or top-dose-only effect, or a change in a side signal; inactive = no such curve, though single readings can be large or run the other way; the % refers to the signal ratio;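 also: cells stimulated with carbachol in lithium chloride buffer; plate controls were DMSO basal wells for no effect and reference inhibitor wells for full effect; higher means more IMPase inhibition seen as more IP1 and lower FRET ratio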
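In this qHTS, compounds (final up to 46 uM) act on CHO-M1 cells that are then activated through the M1 receptor with carbachol, in pH 7.4 buffer containing 50 mM LiCl, for 30 min. IP1 accumulation is quantified by the IP-One immunoassay.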
LMNA splice mod: qHTS Assay for Modulators of Lamin A Splicing | Potency, µM (highest dose often 46.1 µM), for inactives: at the top dose ratio change, negative = inhibition, hits mostly inhibitors | HeLa LMNA splicing GFP/RFP minigene ratio, 48 h | AID 1487, 2009 | 200,000 tested, 0.01% active; active = well fitted inhibition curve with a large enough effect in the signal ratio, with a control signal flat, not every such curve was filed as active; inconclusive = small, poorly fitted or top-dose-only effect, or effect the other way, or a change in a side signal; the % refers to the signal ratio; also: potency is read from the fitted curve at half-maximal effect
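Read-out is the ratio of GFP to DsRed2 object intensity, acquired by 488 nm laser-scanning cytometry on HeLa lamin A-EGFP minigene reporter cells. Compound incubation 48 hrs at 37 °C in Opti-MEM with 2% FBS; DMSO 0.5% final.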
* hit, by the source's call; u = inconclusive; x = no result given; [ ] = another dose, or the depositor's remark. In the library only some 10% were active in any assay of this set; here they are far more common. Unless noted, calls follow the shape of the dose curve; as a rule, active = well fitted inhibition curve with a large enough effect (not every such curve was filed as active); inconclusive = small, poorly fitted or top-dose-only effect, or another doubt; inactive = no such curve, though single readings can be large or run the other way. Unless noted, % is scaled to controls: 0 for no effect and ±100 for the full control effect.

SMILES | HPGD block | KinaseGlo FLuc | ALDH1A1 inh | PNC inhibitor | IMPase cell inh | LMNA splice mod
CC1CCCC(NC(=O)CSc2nnc(N)s2)C1C (stereo not given) | 28.2µM* | -1.1% | u | 1.7 | 1.6 | 7.0%
CC1CCN(S(=O)(=O)c2ccc3c(c2)N(CC(=O)O)C(=O)CO3)CC1 | x | x | x | x | x | -8.2%[46 µM]
C=CCNS(=O)(=O)c1nc(C)c(Cl)c(C)c1C#N | -13.0% | 1.1% | -3.5% | -84.8* | -13.9 | -14.4%
CCSc1nnc([C@H](Cc2ccccc2)NC(=O)OC(C)(C)C)o1 | -4.1% | -5.6% | u | -10.9 | 2.6 | -3.7%
COc1ccccc1CN1CC[C@@]2(CCCN(C(C)=O)C2)C1 | -3.1% | 0.8% | 5.5% | x | x | x
COc1ccc(C(=O)CC(c2ccccc2)C2CCCCC2=O)cc1 (stereo not given) | -15.4% | -1.6% | 0.501µM* | 2.3 | 1.4 | -10.9%
COCCN(CCOC)c1nc(C)nc2c1nc(-c1ccccc1)n2CCCN(C)C | u | -1.8% | u | x | x | x
O=C(c1ccco1)N1N=C(c2cccs2)CC1c1ccc(F)cc1 (stereo not given) | -22.7% | -1.5% | 20µM* | u | 9.0 | 6.7%
CN[C@@H]1[C@H](O[C@@H]2O[C@H](C)[C@@](O)(CO)[C@H]2O[C@H]2[C@H](O)[C@H](O)[C@H](N=C(N)N)[C@@H](O)[C@@H]2N=C(N)N)O[C@@H](CO)[C@H](O)[C@H]1O | -0.2% | 0.9%[39.9 µM] | 10µM* | x | x | x
CCOC(=O)c1sc(N)c(C(=O)Nc2ccccc2OC)c1C | x | -3.3% | 4.47µM* | x | x | -10.0%[9.22 µM]
CCOc1cc2c(cc1/C=C1/NC(=O)N(CC(=O)OC)C1=O)OCO2 | x | 3.5% | 11.2µM* | x | x | x
CCOC(=O)c1sc(N/N=C/c2ccccc2)nc1C | 14.1µM* | -3.3% | 8.91µM* | 28.0 | x | u
O=C(CSc1ccccn1)N/N=C/C=C/c1ccccc1 | 20µM* | -0.8% | 6.2% | 3.0 | u | u
COc1ccc(CSc2nnnn2-c2ccccc2)cc1 | -8.6% | -2.9% | 11.2µM* | 35.1 | 0.2 | u
Cc1ccc(-c2n[nH]c(=S)n2/N=C/c2c(C)[nH]n(-c3ccccc3)c2=O)cc1 | x | -6.5% | -9.7% | x | x | u
COC(=O)[C@@]1(Cc2ccc(F)cc2)[C@@H]2[C@@H](CC(=O)[C@H]2CC(=O)C(=O)N(C)C)CN1C(=O)c1ccccc1 | -2.0% | 10.2% | 20.1% | 30.4 | x | 5.1%
Cc1cccc(N=C2NN=C(c3ccccc3F)CS2)c1C | x | -1.0% | -2.2% | x | x | -5.7%[46 µM]
Br/C(=N\Nc1nn[nH]n1)c1ccncc1 | -3.8% | -7.3%[7.66 µM] | -11.4%[13.5 µM] | x | x | x
CC/C(=C\C1CCCCC1)C(NP(=O)(c1ccccc1)c1ccccc1)c1ccccc1 (stereo not given) | -6.9% | -7.2% | u | -89.9* | x | u
CCOC(=O)C1C(c2ccccc2)NC(=S)NC1(C)O (stereo not given) | x | 1.8% | u | x | x | 20.2%[9.22 µM]
CCOc1ccc(-c2noc(CCCC(N)=O)n2)cc1OC | -16.0% | -3.3% | -7.6% | 26.0 | 11.6 | 7.7%
O=[N+]([O-])c1ccccc1NCCNS(=O)(=O)c1ccc(Cl)cc1 | -18.4% | -1.1% | u | 42.3 | x | u
COc1ccc(-n2c(=O)c(-c3ccc(Cl)cc3)nc3cnc(N(C)C)nc32)cc1 | x | x | u | x | x | -1.3%
CCN1CCN(CCOc2ccccc2-c2ccccc2)CC1 | x | -4.4% | u | x | x | 8.2%[46 µM]
O=C(CC12CCC(CC1)C2)NCc1ccc2c(c1)OCO2 | 15.8µM* | 0.9% | -10.2% | -0.5 | 4.1 | -6.0%
SMILES | HPGD block | KinaseGlo FLuc | ALDH1A1 inh | PNC inhibitor | IMPase cell inh | LMNA splice mod
Cc1cccc(-n2ncc(C(=O)N3CCN(C4CCCCC4)CC3)c2C2CCN(C(=O)OC(C)(C)C)CC2)c1 | x | x | x | x | x | -14.7%[46 µM]
O=C(CSc1nnnn1-c1ccccc1)Nc1nsc(-c2ccc(Cl)cc2)n1 | u | 1.3% | u | u | 5.4 | 8.4%
O=C(CSc1nnnn1C1CCCCC1)Nc1ccccc1N1CCOCC1 | x | 1.7% | 28.2µM* | x | x | x
O=C1c2ccccc2S(=O)(=O)N1CC1CC(c2ccc(Cl)cc2)=NO1 (stereo not given) | 17.8µM* | -7.4% | 5.62µM* | 56.0 | x | u
Clc1ccccc1-c1nnc2sc(-c3ccc4c(c3)OCO4)nn12 | u | -1.0% | u | -20.2 | -3.4 | -18.8%
COc1ccc(N/N=C(/N=Nc2nc(C)cc(=O)[nH]2)c2ccccc2)cc1 | -14.4% | 8.91µM* | -8.4% | -6.6 | 11.3 | u
CC(Sc1nnc(COc2ccc([N+](=O)[O-])cc2)n1-c1ccccc1)C(=O)O (stereo not given) | x | -0.2% | u | x | x | 11.9%[46 µM]
COc1cccc([C@H]2Oc3ccc(OC)cc3/C(=N\OC[C@@H](O)[C@@H]3O[C@@H]4OC(C)(C)O[C@@H]4[C@H]3O)[C@@H]2O)c1 | x | x | -7.6%[13.5 µM] | x | x | x
Cc1ccc(Nc2cc(C)nc3ncnn23)c(Cl)c1 | -6.7% | -2.0% | 5.4% | 25.8 | -6.3 | -12.0%
COc1ccccc1C1C=C(c2ccc(C)cc2)Nc2nnnn21 (stereo not given) | -14.6% | -0.3% | 14.1µM* | -7.8 | -6.7 | u
CCCN1C/C(=C/c2cccc([N+](=O)[O-])c2)C(=O)/C(=C/c2cccc([N+](=O)[O-])c2)C1 | -14.4% | -3.6% | 20µM* | 13.3 | 10.0 | 3.1%
Cc1cc2nc(-c3ccco3)cc(C(F)(F)F)n2n1 | -27.8% | 2.3% | 14.1µM* | u | 4.5 | 2.4%
COCCCn1c(SCc2cccc(C(F)(F)F)c2)nc2cc(OC)c(OC)cc2c1=N | u | 2.8% | u | -106.3* | 10.5 | u
Cc1sc2nc(C3CC3)nc(SCC(=O)N3CCc4ccccc4C3)c2c1C | u | 0.5% | 14.1µM* | u | -2.3[1.84 µM] | -13.1%
COC(=O)[C@@]1(Cc2ccc(F)cc2)[C@H]2c3cc(C(=O)N4CCCC4)n(Cc4ccc(C)c(F)c4F)c3C[C@H]2CN1C(=O)c1ccccc1 | -15.2% | -2.3% | 4.2% | x | x | x
CCS(=O)(=O)N1Cc2ccccc2CC1C(=O)OCC(=O)Nc1ccc(C)cc1 (stereo not given) | -12.6% | 0.3% | u | 60.1 | 5.7 | -12.6%
Cc1ccc(OCC(=O)NCC(=O)OCc2cc(=O)n3nc(C(C)C)sc3n2)cc1 | x | x | x | x | x | 1.3%[46 µM]
CCOC(=O)c1cc(OC(=O)c2ccccc2C)n(-c2ccccc2)n1 | x | x | x | x | -2.9 | x
CCn1c2ccccc2c2cc(NC(=O)CSc3nnc(-c4ccccc4)o3)ccc21 | -13.0% | -3.6% | u | 16.8 | 2.8 | u
O=C(O)CSc1nnc(SCc2cccc3ccccc23)s1 | 15.8µM* | 16.9% | u | 29.7 | 5.3 | 4.3%
CC(=O)c1ccc(N2CCN(C(=O)C3CCN(S(=O)(=O)c4ccc(Br)s4)CC3)CC2)cc1 | x | x | x | x | 8.2 | x
CCCCNc1nc(C)nc2c1nc(-c1ccccc1)n2CC1CCN(C)CC1 | u | -0.1% | u | x | x | x

Assay outcomes: PubChem BioAssay, National Center for Advancing Translational Sciences (NCATS)
